Some test systems named below: NCI-H23 lung; NCI-H226 lung; NCI-H322M lung; HOP-62 NSCLC; NCI-H460 lung; HOP-92 NSCLC; NCI-H522 lung; A549/ATCC NSCLC; 786-0 renal; COLO 205 colon.
Common to all, as to experiment: NCI-60 one-dose screen, 48 h (100 = growth as untreated, 0 = no growth, -100 = all killed)
Holding throughout (details): 10 µM unless noted

Our source for the growth values is PubChem BioAssay (NCI).

“And” between values parts separate entries of the source, which are not always exact repeats. Equal entries are not always repeated. About 83,000 compounds went through this panel and 20% of them were active in at least one assay; those are over-represented in the sample as a whole.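 Each cell line was grown in a 96-well plate and treated with one concentration of compound for 48 hours. Values below 10 were considered active.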 The source made the active and inactive calls.

As for `COC(=O)c1cc(C(=O)C(F)(F)F)n2c3ccccc3c3ccccc3c12`, the growth in the assay with NCI-H23 lung was 83.6% (inactive); in the assay with NCI-H226 lung, 52.6% (inactive); with NCI-H322M lung, 90.8% (inactive); with HOP-62 NSCLC it was 41.1% (inactive); with NCI-H460 lung, 62.1% (inactive); in the assay with HOP-92 NSCLC, 59.2% (inactive). Besides, the growth is 96% (inactive) in the assay with NCI-H522 lung, 92.8% (inactive) in the assay on A549/ATCC NSCLC, 24.2% (inactive) in the assay with 786-0 renal and 79.7% (inactive) in the assay on COLO 205 colon.

With `Clc1ccc2c(NCCNC34CC5CC(CC(C5)C3)C4)ccnc2c1`, the growth in the assay on NCI-H23 lung is -73.2% (active); with NCI-H226 lung, -24.4% (active); with NCI-H322M lung it was -61.7% (active); in the assay with HOP-62 NSCLC, -76.7% (active); in the assay on NCI-H460 lung it was -63.1% (active); in the assay on HOP-92 NSCLC it was -64.7% (active). Besides, the growth in the assay on NCI-H522 lung was -76.7% (active); with A549/ATCC NSCLC it was -33% (active); with 786-0 renal, -79.8% (active); in the assay with COLO 205 colon it was -58.1% (active).

With `Fc1ccc(N2CC(Cn3c(C(F)(F)F)cc4c(Cl)ncnc43)C2)c(F)c1`, the growth in the assay on NCI-H23 lung was -76% (active); with NCI-H226 lung, 116% (inactive); in the assay with NCI-H322M lung it was 45.7% (inactive); with HOP-62 NSCLC it was 46.8% (inactive); in the assay with NCI-H460 lung, -72.9% (active); in the assay on HOP-92 NSCLC it was -7.85% (active). Moreover, the growth was 9.73% (active) in the assay on NCI-H522 lung, 108% (inactive) in the assay with A549/ATCC NSCLC, 79.2% (inactive) in the assay with 786-0 renal and 65% (inactive) with COLO 205 colon.

Turning to `COc1ccc(N=Nc2c(N)nn3c(-c4ccc(OC)c(OC)c4)ccnc23)cc1`, the growth with NCI-H23 lung is 72.8% (inactive); in the assay on NCI-H226 lung, 94.8% (inactive); with NCI-H322M lung, 88.5% (inactive); with HOP-62 NSCLC, 21.5% (inactive); in the assay on NCI-H460 lung it was 85.2% (inactive); in the assay with HOP-92 NSCLC it was 67.6% (inactive). Also, the growth with NCI-H522 lung is 78.7% (inactive); with A549/ATCC NSCLC, 74% (inactive); in the assay with 786-0 renal, 76.2% (inactive); in the assay with COLO 205 colon it was 103% (inactive).

Turning to `O=C1C=CC(=CC=C2N(Cc3ccc4ccccc4c3)c3ccccc3N2Cc2ccc3ccccc3c2)C=C1`, the growth with NCI-H23 lung is 5.96% (active) and 26.9% (inactive); with NCI-H226 lung, 47.1% (inactive) and 48% (inactive); in the assay with NCI-H322M lung, 49.3% (inactive) and 59.1% (inactive); with HOP-62 NSCLC it was 37.3% (inactive) and 45.3% (inactive); in the assay with NCI-H460 lung, 15.7% (inactive) and 10.4% (inactive); with HOP-92 NSCLC it was 3.18% (active) and -22.2% (active). Besides, the growth was -12.5% (active) and 17.7% (inactive) in the assay on NCI-H522 lung; 30.5% (inactive) and 46.4% (inactive) in the assay on A549/ATCC NSCLC; 51.2% (inactive) and 69.2% (inactive) in the assay with 786-0 renal; -29.1% (active) and 0.579% (active) in the assay with COLO 205 colon.

As for `C[C@@H](Nc1c(C#N)cnc2ccc(-c3cnc4[nH]ncc4c3)cc12)c1ccccc1`, the growth was 21% (inactive) with NCI-H23 lung; -1.92% (active) in the assay on NCI-H226 lung; -2.29% (active) in the assay with NCI-H322M lung; 35.4% (inactive) with HOP-62 NSCLC; 15.4% (inactive) in the assay with NCI-H460 lung; -11.3% (active) in the assay with HOP-92 NSCLC. For the same molecule, the growth with NCI-H522 lung was 13.1% (inactive); with A549/ATCC NSCLC, 5.68% (active); in the assay on 786-0 renal, 11% (inactive); in the assay with COLO 205 colon, 84.2% (inactive).

On to `CCOc1ccc2[nH]c(=O)c(C(c3nnnn3CC3CCCO3)N3CCN(Cc4ccccc4)CC3)cc2c1` (stereo not given), for which the growth was 76.6% (inactive) in the assay on NCI-H23 lung; 73.6% (inactive) with NCI-H226 lung; 101% (inactive) in the assay with NCI-H322M lung; 102% (inactive) in the assay on HOP-62 NSCLC; 84.7% (inactive) with NCI-H460 lung; 54% (inactive) in the assay on HOP-92 NSCLC. For the same molecule, the growth was 84.7% (inactive) in the assay on NCI-H522 lung, 92.7% (inactive) in the assay on A549/ATCC NSCLC, 41.7% (inactive) with 786-0 renal and 106% (inactive) in the assay with COLO 205 colon.

Regarding `Cc1ccc2nc(SCc3ccccc3F)n(-c3ccccc3)c(=O)c2c1`, the growth with NCI-H23 lung is 93.9% (inactive); with NCI-H226 lung it was 96.7% (inactive); in the assay on NCI-H322M lung, 97.1% (inactive); with HOP-62 NSCLC, 95% (inactive); with NCI-H460 lung it was 105% (inactive); in the assay with HOP-92 NSCLC, 82.1% (inactive). The growth with NCI-H522 lung is 87.8% (inactive); in the assay with A549/ATCC NSCLC, 85.8% (inactive); with 786-0 renal, 94.9% (inactive); in the assay with COLO 205 colon, 116% (inactive).

For the molecule `CCCCNc1ccc2c3c(cccc13)C(=O)N(c1cccc(-c3nn(-c4ccccc4)cc3-c3nc4ccccc4s3)c1)C2=O`, the growth with NCI-H23 lung was 93.1% (inactive); in the assay with NCI-H226 lung, 83.5% (inactive); in the assay on NCI-H322M lung it was 104% (inactive); in the assay with HOP-62 NSCLC, 107% (inactive); in the assay with NCI-H460 lung, 110% (inactive); in the assay on HOP-92 NSCLC, 100% (inactive). For the same molecule, the growth in the assay with NCI-H522 lung was 99.1% (inactive); in the assay with A549/ATCC NSCLC, 117% (inactive); in the assay on 786-0 renal, 101% (inactive); in the assay on COLO 205 colon, 109% (inactive).

As to `CC[C@]12C=CCN3CC[C@@]4(c5ccc(OC)cc5N(C)[C@H]4[C@@](O)(C(=O)OC)[C@@H]1OC(=O)CCC[P+](c1ccc(OC)cc1)(c1ccc(OC)cc1)c1ccc(OC)cc1)[C@@H]32`, the growth in the assay with NCI-H23 lung was -92.5% (active); with NCI-H226 lung it was -80.3% (active); with NCI-H322M lung it was -97.7% (active); in the assay with HOP-62 NSCLC, -81.6% (active); with NCI-H460 lung, -85.2% (active); with HOP-92 NSCLC, -82.9% (active). Moreover, the growth was -89.4% (active) with NCI-H522 lung, -91.4% (active) in the assay on A549/ATCC NSCLC, -89.5% (active) in the assay on 786-0 renal and -64.4% (active) in the assay with COLO 205 colon.

Take `COc1ccc2c(c1)C(=O)N(C)C2C1c2c(cc3c(c2OC)OCO3)CCN1C` (stereo not given): the growth with NCI-H23 lung was 64.9% (inactive); in the assay on NCI-H226 lung, 65.1% (inactive); with NCI-H322M lung, 75.9% (inactive); with HOP-62 NSCLC it was 54.5% (inactive); with NCI-H460 lung, 20.7% (inactive); with HOP-92 NSCLC it was 78.7% (inactive). For the same molecule, the growth with NCI-H522 lung was 36% (inactive); in the assay on A549/ATCC NSCLC, 57.9% (inactive); with 786-0 renal, 65.9% (inactive); in the assay on COLO 205 colon, 33.1% (inactive).

For `O=c1[nH]c2ccccc2cc1CSc1ccccc1Nc1nccc(-c2ccc3c(c2)OCO3)n1`, the growth in the assay with NCI-H23 lung was 85.5% (inactive); in the assay with NCI-H226 lung it was 49.7% (inactive); in the assay with NCI-H322M lung, 87.7% (inactive); in the assay with HOP-62 NSCLC, 40.6% (inactive); in the assay with NCI-H460 lung, 76.7% (inactive); in the assay with HOP-92 NSCLC, 71.7% (inactive). Moreover, the growth is 34.8% (inactive) in the assay on NCI-H522 lung, 82.4% (inactive) in the assay with A549/ATCC NSCLC, 64.7% (inactive) in the assay with 786-0 renal and 84.9% (inactive) in the assay on COLO 205 colon.

In the case of `COc1ccc(NC(=O)Cn2c(/C=C/c3cccc(Br)c3)nc3ccccc3c2=O)cc1`, the growth in the assay on NCI-H23 lung was 59.3% (inactive); in the assay on NCI-H226 lung it was 6.61% (active); in the assay on NCI-H322M lung, 58.1% (inactive); with HOP-62 NSCLC it was 2.11% (active); in the assay with NCI-H460 lung, 32% (inactive); with HOP-92 NSCLC, 11% (inactive). The growth was 42.6% (inactive) in the assay with NCI-H522 lung, 16.5% (inactive) in the assay on A549/ATCC NSCLC, -44.4% (active) with 786-0 renal and 70.4% (inactive) in the assay with COLO 205 colon.

In the case of `O=C(Nc1ccc(-c2ccc3c(c2)NC(=O)/C3=C\c2ccc[nH]2)cc1)Nc1ccc(Cl)c(C(F)(F)F)c1`, the growth in the assay on NCI-H23 lung is 15.4% (inactive); in the assay on NCI-H226 lung, 65.8% (inactive); in the assay on NCI-H322M lung, 50.6% (inactive); with HOP-62 NSCLC, 44.1% (inactive); with NCI-H460 lung, 4.07% (active); with HOP-92 NSCLC it was 46.9% (inactive). In addition, the growth was -15.1% (active) with NCI-H522 lung, 18% (inactive) with A549/ATCC NSCLC, 48.8% (inactive) in the assay with 786-0 renal and 15.4% (inactive) in the assay on COLO 205 colon.

As to `COc1cccc(NC(=O)c2ccc(NC(=O)CCl)s2)c1`, the growth with NCI-H23 lung is 11.9% (inactive); in the assay on NCI-H226 lung it was 61.5% (inactive); in the assay with NCI-H322M lung it was 101% (inactive); in the assay with HOP-62 NSCLC it was 64.2% (inactive); in the assay on NCI-H460 lung, 12.1% (inactive); with HOP-92 NSCLC, 85.9% (inactive). Also, the growth in the assay on NCI-H522 lung is -79.7% (active); with A549/ATCC NSCLC, 39.7% (inactive); in the assay on 786-0 renal it was -86.8% (active); in the assay on COLO 205 colon, 40.2% (inactive).

Take `COc1cncc(-c2ccc3ncnc(N4CCc5ccc(Cl)cc54)c3c2)c1`: the growth in the assay on NCI-H23 lung is 8.73% (active); in the assay with NCI-H226 lung, 31.8% (inactive); in the assay on NCI-H322M lung, -2.19% (active); in the assay with HOP-62 NSCLC, 51.3% (inactive); in the assay with NCI-H460 lung, 51.8% (inactive); in the assay on HOP-92 NSCLC, -56.9% (active). For the same molecule, the growth is 36.6% (inactive) in the assay on NCI-H522 lung, 29.9% (inactive) in the assay with A549/ATCC NSCLC, -74.2% (active) with 786-0 renal and 38.4% (inactive) in the assay on COLO 205 colon.

Regarding `CC(C)(C)C(=O)C1CC(C#N)=C2C=Cc3c(ccc4ccccc34)N21` (stereo not given), the growth in the assay with NCI-H23 lung was 89.2% (inactive); with NCI-H226 lung, 77% (inactive); with NCI-H322M lung, 101% (inactive); in the assay on HOP-62 NSCLC, 88.3% (inactive); in the assay on NCI-H460 lung, 97.8% (inactive); in the assay on HOP-92 NSCLC, 70.7% (inactive). The growth with NCI-H522 lung was 83.9% (inactive); in the assay with A549/ATCC NSCLC, 81.2% (inactive); in the assay on 786-0 renal, 76.6% (inactive); in the assay with COLO 205 colon it was 93.6% (inactive).

Turning to `N/C(=N\c1nc2ccccc2s1)NC(=O)Nc1ccccc1[N+](=O)[O-]`, the growth was 14.3% (inactive) in the assay with NCI-H23 lung; 29.1% (inactive) with NCI-H226 lung; 39.9% (inactive) in the assay with NCI-H322M lung; 30.1% (inactive) in the assay with HOP-62 NSCLC; 11.1% (inactive) with NCI-H460 lung; -5.71% (active) in the assay on HOP-92 NSCLC. The growth is -50.1% (active) in the assay with NCI-H522 lung, 16.8% (inactive) in the assay with A549/ATCC NSCLC, 11% (inactive) in the assay with 786-0 renal and -72% (active) in the assay with COLO 205 colon.
